Whole data set: some 33,000 sequences, median “E-score (-0.5 to 0.5)” near -0.016, cut for the highest 2% near 0.3. The entries come from a sample that favours the highest values as a whole.
biological target: T1, Yer184c (UniProt P39961); assay: PBM E-score (8-mer binding enrichment) (E-score (-0.5 to 0.5)); higher = stronger / more preferred TF binding; conditions: protein concentration: 100 nM; construct: GST-full length
T1 sequence: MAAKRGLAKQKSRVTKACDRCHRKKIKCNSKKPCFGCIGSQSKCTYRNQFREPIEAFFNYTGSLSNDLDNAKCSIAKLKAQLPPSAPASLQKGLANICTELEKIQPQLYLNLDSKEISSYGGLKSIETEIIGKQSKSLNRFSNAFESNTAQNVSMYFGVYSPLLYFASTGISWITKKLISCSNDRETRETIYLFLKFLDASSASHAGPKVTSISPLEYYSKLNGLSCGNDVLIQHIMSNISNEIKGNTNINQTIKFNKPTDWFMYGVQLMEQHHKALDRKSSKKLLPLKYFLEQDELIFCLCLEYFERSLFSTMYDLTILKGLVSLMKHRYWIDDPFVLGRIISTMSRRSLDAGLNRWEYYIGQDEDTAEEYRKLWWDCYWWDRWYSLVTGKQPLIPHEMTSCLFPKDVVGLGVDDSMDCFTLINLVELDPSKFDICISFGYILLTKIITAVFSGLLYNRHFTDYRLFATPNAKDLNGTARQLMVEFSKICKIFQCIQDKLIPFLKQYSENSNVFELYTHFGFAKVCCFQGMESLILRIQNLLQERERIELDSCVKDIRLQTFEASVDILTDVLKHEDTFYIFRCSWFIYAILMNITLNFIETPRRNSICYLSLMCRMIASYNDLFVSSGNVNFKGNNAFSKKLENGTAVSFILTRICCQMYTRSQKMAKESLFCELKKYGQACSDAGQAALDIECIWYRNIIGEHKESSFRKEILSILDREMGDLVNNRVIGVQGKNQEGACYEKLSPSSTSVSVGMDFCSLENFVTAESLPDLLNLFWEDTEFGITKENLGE
Description: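 Universal 'all 10-mer' protein binding microarrays (Agilent AMADID 015681) probed with GST-tagged S. cerevisiae TFs (full-length or DBD) made by in vitro transcription/translation (PURExpress), about 100-200 nM. Bound TF was detected with fluorescent anti-GST. Each ungapped 8-mer (which stands for itself and its reverse complement) is scored by the PBM enrichment score (E-score), a modified Wilcoxon-Mann-Whitney statistic from -0.5 to +0.5, computed with the Universal PBM Analysis Suite. Scale: above 0.35 generally sequence-specific binding.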

| Sequence | PBM E-score |
| --- | --- |
| GTTATAAA | 0.0949 |
| GCTCCGAA | 0.298 |
| GCGCGGCA | 0.158 |
| GAGGAGCA | -0.0781 |
| ATTCGATC | 0.111 |
| GCACGGAA | 0.159 |
| AATTTATG | 0.307 |
| CCGAAATA | 0.34 |
| TGCCGGAA | 0.421 |
| CCTCGAGG | -0.112 |
| AGCGGAAC | 0.194 |
| CTCGGCGA | 0.399 |
| ACATCCGG | 0.397 |
| CGATACAC | -0.00964 |
| CTCGGCAA | 0.319 |
| GCATCCCC | -0.168 |
| TAACGGAA | 0.298 |
| GACCGGCC | 0.203 |
| AATATCCA | 0.17 |
| AGGTCGAA | -0.0466 |
| AAGAGGAA | 0.23 |
| ACGGGACC | -0.109 |

| Sequence | PBM E-score |
| --- | --- |
| TTAATTAA | -0.041 |
| AGGCGCCG | 0.207 |
| ATACGAAT | 0.0699 |
| CGAACACG | 0.172 |
| AATAAATG | 0.174 |
| GGGCAAGA | 0.106 |
| ATATGATA | 0.325 |
| ATTCGGCC | 0.292 |
| CTCTCATA | -0.0704 |
| GGGTAGAA | -0.0545 |
| ATCCGAAT | 0.419 |
| ACTTCTCG | 0.17 |
| CAGCTACC | -0.113 |
| GGAGTACC | -0.219 |
| GTAAGCGA | 0.00236 |
| AACGTAAT | -0.0198 |
| GCCGGTAA | 0.346 |
| TCCAGGCA | -0.15 |
| ATGCGGCC | 0.109 |
| GTTAGACA | 0.222 |
| GTGCACAA | -0.028 |
| ACCGAGAC | 0.0458 |

| Sequence | PBM E-score |
| --- | --- |
| TGGATCAA | -0.0363 |
| AAGGCTTC | -0.0592 |
| ATATAAAT | 0.305 |
| CCCGGACC | 0.149 |
| ACGAATGA | 0.189 |
| ACACTGGA | 0.0234 |
| CCAGGGTA | -0.174 |
| ACCGAGCC | 0.221 |
| AATATCCG | 0.352 |
| CGACTAAG | -0.0168 |
| CTCACCCA | -0.0925 |
| CGACCACA | -0.136 |
| CCACAGAG | -0.188 |
| AAGGCCGC | 0.051 |
| AATTCCCG | 0.272 |
| CCGGTCCG | 0.338 |
| ACTTCCGA | 0.285 |
| CTATTTAA | 0.0903 |
| GGAAATTA | 0.201 |
| CGGGGAAG | 0.0845 |
| AGTATAAC | -0.0238 |
| AACGGACA | 0.202 |

| Sequence | PBM E-score |
| --- | --- |
| AGGAGCGA | -0.0501 |
| CGGTAAAC | 0.216 |
| CCCCAAAG | -0.253 |
| CAATCTGC | -0.14 |
| GTGTGGGA | -0.0509 |
| CAGCGTAC | -0.147 |
| TGCCGGCA | 0.431 |
| ACAAGGTC | -0.234 |
| AGCAGCAT | -0.206 |
| AAACGAGG | -0.124 |
| TAGCGAGA | 0.00559 |
| ATACGACC | -0.182 |
| GCCGGAAC | 0.403 |
| AGCGGCCG | 0.315 |
| AGGGAAAT | -0.166 |
| AGTCGGAA | 0.245 |
| GACACTCA | -0.0521 |
| ATTATCCG | 0.36 |
| CTCGCTTC | -0.0232 |
| ATTTATTA | 0.216 |

Reference: the supplement of paper PMC3334620
